From PubChem
ST2 inh: inhibitors of human ST2 (IL1RL1) binding to IL-33. Q01638. AlphaLISA ST2-Fc/biotin-IL-33 interaction, 1 h. inhibition, % for hits at 17 µM. 78,000 tested, 2.3% active. AID 1259354; in the data active means inhibition above about 30%
Target sequence (Q01638 whole entry, looked up): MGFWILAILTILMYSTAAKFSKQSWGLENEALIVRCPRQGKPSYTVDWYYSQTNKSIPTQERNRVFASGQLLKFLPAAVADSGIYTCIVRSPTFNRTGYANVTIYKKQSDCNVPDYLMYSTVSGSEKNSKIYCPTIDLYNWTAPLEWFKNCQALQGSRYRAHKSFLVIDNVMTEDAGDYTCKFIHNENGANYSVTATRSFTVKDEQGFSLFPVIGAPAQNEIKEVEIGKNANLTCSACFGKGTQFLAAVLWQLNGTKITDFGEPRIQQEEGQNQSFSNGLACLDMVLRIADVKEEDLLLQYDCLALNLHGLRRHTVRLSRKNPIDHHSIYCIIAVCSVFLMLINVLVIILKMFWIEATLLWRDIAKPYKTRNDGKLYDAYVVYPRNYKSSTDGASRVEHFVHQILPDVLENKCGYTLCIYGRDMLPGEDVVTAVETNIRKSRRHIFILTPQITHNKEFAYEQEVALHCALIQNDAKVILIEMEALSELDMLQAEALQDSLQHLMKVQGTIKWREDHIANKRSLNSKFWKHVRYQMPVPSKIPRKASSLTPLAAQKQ
Numbers without * were called inactive; i = inactive. This is one part of a sample in which hits are shown more often than they occur.

SMILES | ST2 inh
Cc1nnc(CN2CCC(=O)N(Cc3ccc(F)cc3)C(C(C)C)C2)s1 (configuration not stated) | i
CN(CCCNC(=O)Cn1nc(-c2ccccc2)ccc1=O)Cc1ccccc1 | i
Cc1ccc(NC(=O)CN[C@H](C(N)=O)C(C)C)cc1F | i
CCCCOC(=O)Nc1ccccc1C(=O)N1CCCCC1 | i
COc1cccc(NC(=O)NC[C@H]2O[C@@H](CO)[C@@H](O)[C@H]2N2CCN(c3ccccn3)CC2)c1 | 36%*
O=C(c1ccc2nc3ccccc3c(=O)n2c1)N1CCN(Cc2ccc3c(c2)OCO3)CC1 | i
CCCCCN1C(=O)C(=O)c2cc(Br)ccc21 | 46%*
c1ccc(-c2nnc([C@H]3CCN(C4CCCCC4)C3)o2)cc1 | i
O=C1C(=O)N(CCN2CCOCC2)C(c2ccc([N+](=O)[O-])cc2)C1=C(O)c1ccccc1 (configuration not stated) | i
O=C(C1CCCC1)N(c1ccc(F)cc1)C1C=CS(=O)(=O)C1 (configuration not stated) | i
COc1ccc2oc(=Nc3cccc(C#N)c3)c(C(=O)NC(C)=O)cc2c1 | i
CCOC(=O)c1sc(-c2ccccc2)c(C#N)c1C | i
CC[C@H]1CN(C(=O)c2cccnc2N2CCOCC2)CC[C@@]1(C)O | i
O=C(Nc1cccc(N2CCC(N3CCC4(C=Cc5ccccc54)CC3)CC2)c1)c1ccncc1 | i
COc1ccc(C2CC(c3cccs3)=NN2C(C)=O)cc1 (configuration not stated) | i
CCOc1ccc(NC(=O)C(Cc2ccccc2)N2C(=O)c3ccccc3C2=O)cc1 (configuration not stated) | i
CCCCNC(=O)CN1C(=O)c2ccccc2S1(=O)=O | i
FC(F)(F)CCc1ccnc(N2CCNC(c3ccccc3)C2)n1 (configuration not stated) | i
CN1CCN([C@H]2[C@@H]3OC[C@@H](O3)[C@@H](NC(=O)Nc3ccccc3)[C@@H]2O)CC1 | 35%*
Cc1ccc(NC(=O)c2ccccc2[N+](=O)[O-])cc1 | i
COc1cccc2c1NC(c1ccc(Br)cc1)C1CC=CC21 (configuration not stated) | 33%*
O=C(c1ccc(F)cc1)N(Cc1ccccc1)Cc1ccccc1 | i
CCOc1ccc(N2COc3ccc(OCC)cc3C2)cc1 | i
O[C@@H]1CN(Cc2cccn2-c2ccccn2)CC[C@H]1c1ccc2c(c1)OCO2 | i
Cc1ccccc1C(=O)N1CCC(N2CCC(C(=O)NCc3cccnc3)CC2)CC1 | i
SMILES | ST2 inh
O=[N+]([O-])c1cccc(CN2CCCCCC2)c1 | i
Cc1cc(Br)c(S(=O)(=O)N2CCN(c3ccccc3)CC2)cc1C | i
O=C(CC1CCCCC1)Nc1cccnc1 | i
CCc1ccc(C(=O)c2c[nH]c3ccc(F)cc3c2=O)cc1 | 42%*
COC(=O)[C@@H]1CCCN1C(=O)c1ccccc1NCc1cccs1 | i
O=C(Nc1ccc2nn(-c3ccc(Cl)cc3)nc2c1)c1cccc(F)c1 | i
O=[N+]([O-])c1nn(-c2ccccc2)[n+]([O-])c1N1CCCCCC1 | i
Cc1ccc2c(c1)N(CC(=O)NCc1ccccn1)C(=O)CO2 | i
CCN(CC)CCNC(=O)C1CCN(Cc2sccc2C)CC1 | i
CC(=O)c1ccc(OC(=O)c2cc3cc(Br)ccc3oc2=O)cc1 | i
CCc1ccc(Nc2nnc(Cc3ccc(Cl)cc3)c(=O)[nH]2)cc1 | i
O=C(NCCn1cc(SCc2ccccc2)c2ccccc21)c1ccc(F)cc1 | i
CCCCN(C)C(=O)c1cn(CC(C)C)c(=O)c2cc(OC)c(OC)cc12 | i
Cc1cc(C)c(S(=O)(=O)N=C2C=C(Br)C(=O)c3ccccc32)cc1C | 35%*
CN1C[C@@H](NS(=O)(=O)c2ccc(F)cc2)C[C@H]1c1nc(Cc2ccccc2)no1 | i
CCC1CCCCN1S(=O)(=O)c1ccc(C(=O)Nc2nnc(-c3ccc(F)cc3)o2)cc1 (configuration not stated) | i
N#C/C(=C\c1cccc(F)c1)c1nc2ccccc2[nH]1 | i
COc1ccc(O)c(C2=Nc3ccccc3N=C(c3ccc(F)cc3)C2)c1 | 32%*
CN1C(=O)C(O)(CC(=O)c2cccc([N+](=O)[O-])c2)c2ccccc21 (configuration not stated) | i
Cc1ccc(N2C(=O)CC(Sc3ncn[nH]3)C2=O)cc1C (configuration not stated) | 36%*
Cc1cc2ncn(C(=O)c3cccs3)c2cc1C | i
Cc1c(-c2ccccc2)sc(N)c1C#N | 33%*
Cc1cccc(N=Cc2nc(-c3ccc(Cl)cc3)oc2O)c1 | i
Cc1ccc(-c2nc3ccccn3c2Nc2ccc3c(c2)OCCO3)o1 | 35%*
O=C1NN(c2ccccc2)C(=O)/C1=C/c1ccccc1OCc1c(F)cccc1Cl | 41%*
SMILES | ST2 inh
NC(=O)c1c(NC(=O)c2cc(=O)c3ccccc3o2)sc2c1CCCC2 | i
CN1CCN(Cc2cc(O)ccc2[N+](=O)[O-])CC1 | i
Cc1cc(C)c2c(CC(=O)N3CCCC4(CNC(=O)O4)C3)coc2c1C (configuration not stated) | i
O[C@@H]1C[C@@H](c2nc(-c3ccc(C(F)(F)F)cc3)no2)N(Cc2cc3ccccc3o2)C1 | i
Oc1ccccc1C1=Nc2ccccc2N=C(c2cccc(F)c2)C1 | 30%*
Cn1cc(C(=O)NC2CCCCCC2)c2c3ccccc3n(C)c2c1=O | i
COc1ccc(-c2oc3ncn(Cc4ccccc4)c(=N)c3c2-c2ccc(OC)cc2)cc1 | 39%*
CS(=O)(=O)N(CC(=O)N1CCN(c2ccccc2F)CC1)c1ccccc1 | i
COc1cc(CN2CCN(c3ccccc3OC)CC2)c([N+](=O)[O-])cc1OC | i
O=C(Nc1cccc2nsnc12)c1cncc(Br)c1 | i
O=C([C@H]1Cc2ccccc2CN1)N1C[C@@H]2C[C@H](C1)[C@@H]1CCCC(=O)N1C2 | i
CC1(C)CC(=O)C2=C(C1)Nc1nc(SCc3ccccc3)nn1C2c1ccc(O)cc1 (configuration not stated) | i
CCCCNC(=O)c1ccc(CS(=O)(=O)c2ccc(Br)cc2)o1 | i
COc1ccc(-c2nnc(NC(=O)c3ccc(S(=O)(=O)N(C)Cc4ccccc4)cc3)o2)cc1 | i
COc1ccc(CNC(=O)CC(=O)Nc2ccc(C)cc2)c(OC)c1 | i
COc1ccc(C(=O)N2CCCC(CNC(=O)C3(c4ccc(Cl)cc4)CC3)C2)cc1F (configuration not stated) | i
COc1cc(OC)c(OC)cc1CNC(C)C1COc2ccccc2O1 (configuration not stated) | i
COc1ccccc1/C=C1/SC(N2CCN(C)CC2)=NC1=O | i
Cc1ccc(NC(=O)c2ccc(C)c(S(=O)(=O)Nc3ccccn3)c2)cc1 | i
Cc1ccc(O)c(N=Cc2cc(Cl)cc(Cl)c2O)c1 | i
COc1cc(OC)c(C2Nc3ccccc3-c3nnc(SC)nc3O2)c(OC)c1 (configuration not stated) | i
COc1ccc(N2C(=O)c3cccnc3C2=O)c(OC)c1 | i
Cc1cccn2c(=O)c(C=NCc3ccco3)c(Nc3ccc(Cl)cc3)nc12 | 34%*
CCOC(=O)c1c(NC(=O)C(C)Oc2ccccc2Br)sc(C)c1C (configuration not stated) | i
O=C1NCCN(Cc2ccoc2)C1CC(=O)N1CCN(c2cccc(C(F)(F)F)c2)CC1 (configuration not stated) | i
COCCCn1ccnc1-c1cc(OC)ccc1-n1cccn1 | i
COC(=O)c1ccccc1Sc1c(-c2ccccc2)nc2sccn12 | i
